The values below come from PMC5540273 (PLoS ONE, 2017).

Holding throughout (conditions): concentration: 1 μM, replicates: in singlicate; n = 1
In assay [1] the test system is ROCK1.
In assay [2] the test system is ROCK2.
Assay [3] concerns ROS1.
Assay [4] relates to RPS6KA4(Kin.Dom.1-N-terminal).
For assay [5], the system named is RPS6KA4(Kin.Dom.2-C-terminal).
Assay [6] concerns RPS6KA5(Kin.Dom.1-N-terminal).
Assay [7] relates to RPS6KA5(Kin.Dom.2-C-terminal).
For assay [8], the system named is T1, RSK1(Kin.Dom.1-N-terminal).
T1 construct: gene RPS6KA1

The test system of assay [9] is T2, RSK1(Kin.Dom.2-C-terminal).
T2 construct: gene RPS6KA1

In assay [10] the test system is T3, RSK2(Kin.Dom.1-N-terminal).
T3 construct: gene RPS6KA3
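Further: KINOMEscan kinase panel screen.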

Consider `CN1C(=O)C(Nc2ccc(Cl)c(C(=O)O)c2)=C(c2ccc(Cl)cc2)C1=O` [SB-404290], for which the “%Inh” value turned out to be 5% in assay [1]; 0% in assay [2]; 18% in assay [3]; 0% in assay [4]; 2% in assay [5]; 0% in assay [6]. For the same compound, the “%Inh” value in assay [7] was 0%; in assay [8] it was 0%; in assay [9], 12%; in [10], 28%.
As for `O=C(Nc1n[nH]c2nc(-c3nccs3)c(Br)cc12)C1CCCC1` [SB-742609], the “%Inh” value worked out at 10% in assay [1]; 0% in assay [2]; 0% in assay [3]; 7% in [4]; 0% in assay [5]; 0% in assay [6]. Further, the “%Inh” value in [7] was 0%; in assay [8], 14%; in assay [9], 0%; in [10] it was 11%.
Turning to `Nc1ncnc2[nH]c(-c3ccccc3)nc12` [AH5015], the “%Inh” value in assay [1] is reported as 11%; in assay [2] it was 14%; in assay [3], 0%; in [4], 15%; in assay [5], 0%; in assay [6], 5%. Also, the “%Inh” value in assay [7] stood at 0%; in assay [8] it was 15%; in assay [9], 0%; in [10], 15%.
As to `COc1ccc(Nc2nccc(-c3cccc(NC(=O)c4cc5cc(F)ccc5[nH]4)c3)n2)cc1` [GSK1229782], the “%Inh” value was found to be 48% in assay [1]; 35% in assay [2]; 34% in [3]; 21% in [4]; 0% in [5]; 6% in [6]. Also, the “%Inh” value is recorded as 14% in assay [7], 13% in assay [8], 5% in assay [9] and 21% in assay [10].
`CCCc1ccc(S(=O)(=O)NC2CCN(c3ccnc(Nc4ccc(F)cc4)n3)C2)cc1` (centres unmarked) [GSK1379715]: the “%Inh” value in [1] was 11%; in assay [2], 0%; in assay [3], 0%; in assay [4] it was 0%; in assay [5], 0%; in [6], 0%. Further, the “%Inh” value is given as 0% in assay [7], 7% in [8], 0% in [9] and 8% in assay [10].
Regarding `O=c1cc(N2CCOCC2)nc2n(Cc3cccc(Cl)c3Cl)ccn12` [GSK2286295], the “%Inh” value in assay [1] stood at 0%; in assay [2], 34%; in assay [3], 7%; in assay [4], 17%; in assay [5] it was 0%; in assay [6], 11%. The “%Inh” value in assay [7] worked out at 0%; in assay [8], 22%; in assay [9], 0%; in assay [10], 0%.
In the case of `COC(=O)c1c(-c2ccccc2)c2cc(OC)ccc2c(=O)n1Cc1ccccc1`, the “%Inh” value in [1] turned out to be 0%; in [2], 0%; in assay [3], 0%; in assay [4] it was 0%; in assay [5], 4%; in [6], 15%. The “%Inh” value came to 0% in [7], 11% in assay [8], 18% in [9] and 0% in assay [10].
With `Cc1ccccc1-n1cnc2c(N)ncnc21` [SKF-97510], the “%Inh” value in assay [1], in assay [2], in [3], in assay [4], in assay [5] and in assay [6] was 0% in each case. Further, the “%Inh” value in assay [7] turned out to be 0%; in assay [8], 18%; in assay [9] it was 93%; in assay [10] it was 0%.
As for `Cc1cccc(-c2nc(Nc3cccc(C(N)=O)c3)c3ccccc3n2)n1` [GW876019], the “%Inh” value turned out to be 1% in assay [1]; 15% in assay [2]; 0% in [3]; 27% in assay [4]; 0% in assay [5]; 0% in assay [6]. Also, the “%Inh” value in assay [7] is given as 0%; in assay [8], 0%; in assay [9] it was 46%; in assay [10], 1%.
For `CS(=O)(=O)c1ccc(-c2c(-c3ncn[nH]3)sc(N3CCOCC3)c2C#N)cc1`, the “%Inh” value was 0% in [1]; 15% in [2]; 14% in [3]; 4% in assay [4]; 0% in [5]; 0% in assay [6]. Further, the “%Inh” value in assay [7] is recorded as 0%; in assay [8] it was 16%; in assay [9], 14%; in assay [10], 4%.
Turning to `Cc1ccc(C(=O)Nc2ccc(Nc3ccnc4cc(-c5ccccn5)ccc34)cc2O)cc1.Cl` [GW440146], the “%Inh” value is 13% in assay [1]; 19% in assay [2]; 16% in [3]; 20% in assay [4]; 0% in assay [5]; 16% in assay [6]. Besides, the “%Inh” value in assay [7] is listed as 0%; in assay [8], 6%; in [9], 0%; in assay [10] it was 0%.
Consider `Cc1cccc(-c2cc(Nc3ccncc3)c3ccccc3n2)n1` [GSK223675], for which the “%Inh” value in assay [1] turned out to be 0%; in [2], 0%; in assay [3] it was 0%; in assay [4], 0%; in [5] it was 0%; in [6] it was 5%. The “%Inh” value in assay [7] stood at 100%; in assay [8], 30%; in assay [9], 35%; in assay [10] it was 0%.
For `Cn1ccc2ncnc(Oc3cccc(C(=O)Nc4ccccc4)c3)c21`, the “%Inh” value in assay [1] was 0%; in assay [2], 16%; in [3], 4%; in [4], 0%; in assay [5] it was 18%; in assay [6] it was 19%. In addition, the “%Inh” value in [7] came to 0%; in assay [8], 0%; in assay [9] it was 9%; in [10], 0%.
As for `Cn1cncc1-c1ccc2ncnc(Nc3ccc(OCc4ccccc4)cc3)c2c1` [GW320571], the “%Inh” value in assay [1] is 3%; in assay [2] it was 17%; in assay [3] it was 9%; in assay [4] it was 13%; in assay [5] it was 0%; in assay [6], 28%. The “%Inh” value in assay [7] is reported as 0%; in assay [8], 0%; in assay [9], 0%; in assay [10] it was 18%.
For `C[C@@H]1CCCCN1c1cc(-c2ccc3c(N)n[nH]c3c2)nc(N)n1` [GSK2258759], the “%Inh” value in assay [1] stood at 0%; in assay [2], 0%; in assay [3] it was 5%; in assay [4] it was 4%; in assay [5] it was 0%; in assay [6], 14%. The “%Inh” value was 10% in [7], 5% in assay [8], 14% in [9] and 0% in assay [10].
`COc1ccccc1-c1ccc2c(NC(=O)C3CC3)n[nH]c2n1` [SB-711239]: the “%Inh” value in assay [1] was 23%; in assay [2] it was 6%; in assay [3], 10%; in assay [4], 9%; in assay [5], 0%; in assay [6], 13%. Moreover, the “%Inh” value stood at 12% in [7], 11% in assay [8], 0% in assay [9] and 0% in assay [10].
Consider `Cc1c(Cn2ccn3c(=O)cc(N4CCOCC4)nc23)cccc1C(F)(F)F` [GSK2289044], for which the “%Inh” value in [1] came out at 0%; in assay [2] it was 0%; in assay [3], 8%; in assay [4] it was 0%; in [5] it was 0%; in assay [6] it was 6%. In addition, the “%Inh” value came out at 11% in [7], 0% in [8], 0% in assay [9] and 0% in assay [10].
